The values that follow come from PubChem BioAssay AID743415 (Broad Institute, 2014).

The assay in a line: Shn3 transcript knock-down in Clone20 cells – cell-based, qPCR, cherry-pick, dose response (AID 743415). The following applies: Shn3 mRNA qPCR, overnight; series mostly up to 35 µM. Background: In qPCR the cycle at which signal appears reflects the starting amount.

Potency and affinity values are given separately. The source made the active and inactive calls.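 The calls were made as follows: active = compounds lowering Shn3 expression whose fitted half-maximal concentration is at most twice the top valid dose; inconclusive = flat partial decrease or an invalid curve fit; inactive = the rest.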

Regarding `COC(=O)C1=C(c2ccc(OCc3ccccc3)cc2)C[C@@H]2CC[C@H]1N2C(=O)NCCCCc1ccccc1`, the result was inactive.

Take `O=c1[nH]c2ccccc2n1C1CCN(C(CCc2ccccc2)c2nnnn2Cc2ccccc2)CC1` (configuration not stated): the outcome was inactive.
